Screen size: about 320,000 compounds; about 3,300 (1%) were called active. The sample as a whole holds a higher share of actives than the screen did. Values without a mark were called inactive.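 Rule for the calls: active = every valid replicate shows activation above 250% relative to neutral control wells; inactive = the rest, any valid replicate at or below 250%.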
Assay: yeast Mot1-301 growth rescue at high temperature, primary screen, SUMOylation pathway inhibitor project, S. cerevisiae, ATP luminescence, 38.5C (AID 2716)
Conditions: S. cerevisiae Mot1-301 growth rescue, at 18.8 µM, active compounds read high

Compound | growth rescue
CC(Cc1ccccc1)NCCC(c1ccccc1)c1ccccc1 (stereo not given) | -27.1%
CC(=NCc1ccc2c(c1)OCO2)c1c(O)[nH]c(=O)[nH]c1=O | -26.7%
CCOP(=O)(OCC)C(O)c1ccc(OC)cc1OC (stereo not given) | -5.29%
O=c1c2ccccc2nc(-c2ccccc2)n1-c1ccccn1 | -8.46%
COc1ccccc1-n1c(O)c(C=NC2CC2)c(=O)[nH]c1=O | -17.5%
COc1ccc(-n2c(O)c(C(C)=Nc3ccc4c(c3)CCC4)c(=O)[nH]c2=O)cc1 | -1.78%
C[C@@]1([C@@H](NP(=O)(c2ccccc2)c2ccccc2)c2ccccc2)C[C@H]1CCO | 28.7%
Cc1ccc(-n2c(-c3ccc([N+](=O)[O-])cc3)nc3ccccc3c2=O)cc1 | 30.7%
c1ccc(CCN2CCC3(CC2)OCCO3)cc1 | 313% (active)
CCCC(C)n1[nH]c(=O)c2c1NC(=O)CSC2c1ccc(OC)c(OC)c1 (stereo not given) | -11.2%
COc1ccc(N=Cc2c(O)n(C)c(=O)[nH]c2=O)cc1 | 842% (active)
O=C(c1ccccc1[N+](=O)[O-])N1CCC2(CC1)OCCO2 | -11.1%
COc1ccc(-n2c(-c3ccccc3)nc3ccccc3c2=O)cc1 | 524% (active)
COc1ccccc1OC(=O)c1ccc(C)c(S(=O)(=O)N2CCOCC2)c1 | -7.94%
O=C(Nc1cccc2ccccc12)N1CCC2(CC1)OCCO2 | 2.67%
